Reference: the supplement of paper PMC6555819

test system: VDR:RXRa (NR concentration 270 nM, RXRa partner concentration 90 nM); assay: PBM binding z-score (relative to random genomic background probes); higher = stronger binding; sequences stand for … in GC…GCGATTGACAGCGTAGAATGAAGG
Procedure: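 Protein-binding microarray (Agilent 4x180K custom design, double-stranded 60-nt probes: 5' GC cap, 34-nt variable region, 24-nt constant primer region; full probe sequence given). Purified or IVT nuclear receptor:RXRα heterodimers (3:1 NR:RXRα, mostly 270:90 nM) or homodimers were incubated for 1 h in PBS with 2% milk and no ligand, then detected with Alexa488 antibodies. Fluorescence from o1-orientation probes (~5 replicates averaged) was converted to z-scores against 500 random hg19 background probes. Variable regions are seed direct-repeat (DR0–DR5) sites, all their single-nucleotide variants and half-site ablations.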

| Sequence | PBM binding z-score |
| --- | --- |
| CCGACTGGGGCCAGGTTACCATAACGCACAGCCA | -0.248 |
| CGTCAAATTTCAAGGTAACGTAACAGAAAGCAGC | 0.0191 |
| GCATATAGGCAATACAAGGTGAAAGTCCGATTGT | 0.0245 |
| CAAACTAGGTCAAGAGGTCAAAGTCCGCTTCCCG | 6.26 |
| AGAATGAGGTTACCAAAGATCTGGGAAACGCTTG | 0.954 |
| GCATATAGGTAATACAAGGTGAAATTCCGATTGT | 0.179 |
| CCGACAGGGGCAAAGGTTACCATACTCAGTACGA | 2.6 |
| TCTATAAGTTGAAGGGCAACCGACGAGTCCGTTT | 1.07 |
| GCATATAGGTATTACAAGGTGAAAGTCCGATTGT | 0.134 |
| CCTAGCAGGCCAATCTGGGTGACTCAAGGCTTGA | -0.769 |
| TATACAGCGTCAAAGGCCAGAGTACGAATGTCGA | -0.305 |
| TCAGTCAGGTGAAGGTAACTCAGGTACGCAGTCG | 0.652 |
| GCTGCTAGGTCAACTGCTGGTCAGCTAAAGCTCG | 1.38 |
| ACTATTCGTTGAGACGAGGGCAACCGATAGGTTG | 0.454 |
| GCATATAGGTAATACAAGGAGAAAGTCCGATTGT | -0.177 |
| CCTAGCACGCCAGGGTCACTCAAGCATTTCGCTT | 2.56 |
| AGAATGAGGGCAATGAGTTGATAGCACGGGTGGC | 4.98 |
| CGTCCAAGGTCAAAGTCAGTGAAAGAGACTCGAA | 3.77 |
| TCTTGTAGATCAGCAGGTTAAGAAGGCTGGCCAA | 0.724 |
| CTCGTAAGGTCGGTTGAGGTGAGTATACGGATAA | 1.75 |

| Sequence | PBM binding z-score |
| --- | --- |
| TGAATGAGGTTCTAAGATCAGGGAACGTTGCAAA | -0.428 |
| AGAACGAGGGCACGCTGAGTTGAGAGCAGAGTAG | 1.59 |
| AGTCTAAGTTCACTAGGTAACGTAAGATTCAGCT | 3.59 |
| TATTGTAGATCAGCAGGTTAAGAAAGCTGGCCAA | 0.112 |
| GCTAGTTGGACAGTAAAAGGTCACACACCGGTCG | 3.84 |
| GGAACGAGGGAAAAGTTGATAGCATCTGTCGACG | -0.649 |
| AGAACGAGGACAATGAGTTGATAGCACGGGTGGC | 1.75 |
| CATACAGGGGCAGCTAGGCCAGAGTAGGGACGGC | -0.446 |
| CCAGACAGGTGTAAGGTAACTCAGTCTGGTACGC | 0.0147 |
| CCTACTGGGCCAAAAACGTCATTGATGCCGATAA | -0.0711 |
| ATATGTAGGTTATCGGGTCATTCAATTTGCGCAT | 3.87 |
| TCTGCTGGGTCAGTTGGTCAGCTAACGAGCTGCC | 0.238 |
| TATACAGGGTCAAAGGCCAGAGCACGAATGTCGA | 4.37 |
| TAATATAGGTAATACAGGTGAAAGTCGGCATCTA | 0.659 |
| ATATGTAGGTTGGCTGGGGTCATTCAGACTAGGC | 5.67 |
| TCTTGCAGGCCAGAGGGTCACTCAAGAGGTACGG | 1.7 |
| TTACCAAGGTGAAAGATCGTTGATGCACGCCTTG | 0.0935 |
| TCTGGTAGATCAACAGGAGGTTAAGAAAGATCGA | 0.61 |
| CGTAGTTGGTCAAGGTCACACACGCTATAGGTAC | 4.2 |
| TCATATAGGTAAAAGGTGAGAGTCGGTGTGGTAA | 1.29 |
